Most compounds without a hit are left out; they make up all but 12% or so of the library.
HP1b chromo inh: inhibitors of HP1-beta chromodomain binding to methylated histone tails; AlphaScreen HP1-beta / biotin-H3K9me3 peptide binding; Potency, µM (series often up to 114 µM), for the others: at the top dose activity change, negative = inhibition, actives largely listed as inhibitors; 390,000 compounds, 0.56% hits; also: nearly all actives have a fitted effect of over 70% in size
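Compound inhibition of the preformed complex between 50 nM HP1-beta and 50 nM biotinylated H3K9me3 peptide was read by AlphaScreen. Buffer was PBS pH 7.4 with 0.01% Tween-20. Incubations ran 30 min at room temperature, with 10 ug/mL donor/acceptor beads.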
JMJD2A Tudor: inhibitors of human JMJD2A Tudor domain | 390,000 compounds, 4.4% hits | AlphaScreen JMJD2A-Tudor / H3K4me3 peptide binding | O75164 | Potency, µM (series often up to 114 µM), without a hit: top-dose activity change, negative = inhibition, most hits filed as inhibitors; also: % is scaled to controls: 0 for no effect and ±100 for the full control effect; nearly all actives have a fitted effect of over 50% in size
L3MBTL1 inh: blocks human L3MBTL1 | Potency, µM (series often up to 57.1 µM), inactives show at the highest dose activity, negative = inhibition, most hits filed as inhibitors | Q9Y468 | AlphaScreen L3MBTL1–H3K9me1 peptide binding | 230,000 compounds, 0.66% hits; also: % is scaled to controls: 0 for no effect and ±100 for the full control effect; nearly all actives have a fitted effect of over 60% in size
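AlphaScreen proximity signal between nickel-chelate acceptor and streptavidin donor beads (final 10 ug/mL) reports binding of 50 nM L3MBTL1 to 75 nM biotin-H3 K9me1 peptide; complex incubated with compounds 30 min at room temperature; cefsulodin titration as control.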
Sfp inh: inhibitors of Bacillus subtilis Sfp phosphopantetheinyl transferase; Potency, µM, without a hit: largest response in the series, negative = inhibition, usual class: inhibitors; AID 1490; 310,000 compounds, 3.5% hits; Biochemical Sfp PPTase activity, qHTS;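 also: the enzyme is Sfp with the accession as filed and its product quenches rhodamine fluorescence; 0% = enzyme reaction without inhibitor and -100% = no enzyme wells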
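Fluorescence-quenching assay: 15 nM Sfp-PPTase preincubated 15 min at room temperature with compound, then 5 uM rhodamine-CoA and 12.5 uM BHQ-2-labelled YbbR peptide added. Fluorescence (ex 525/em 598 nm) read at start and after 30 min; difference gives rate.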
BAZ2B inh: BAZ2B (human) inhibition | AlphaScreen BAZ2B-H3K14Ac peptide displacement | Potency, µM (doses to about 114 µM), without a hit: top-dose activity change, negative = inhibition, hits mostly inhibitors | 360,000 compounds, 4.4% hits; also: % is scaled to controls: 0 for no effect and ±100 for the full control effect; nearly all actives have a fitted effect of over 60% in size
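Complex of BAZ2B and biotin-H3K14Ac (50 nM apiece) forms over 30 min at RT, then faces library compounds up to 110 uM for another 30 min; AlphaScreen beads added, 20 min dark incubation, luminescence read.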
G9a inh: blocks human histone lysine methyltransferase G9a; Q96KQ7; G9a H3K9 monomethylation, AlphaScreen, 2 h; Potency, µM (titrated, usually from 102 µM), inactives show at the top dose activity, negative = inhibition, hits mostly inhibitors; 350,000 compounds, 8.8% hits; also: % is scaled to controls: 0 for no effect and ±100 for the full control effect; nearly all actives have a fitted effect of over 75% in size
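Signal arises when biotinylated H3K9 peptide, once monomethylated, bridges streptavidin donor and antibody-captured acceptor beads. Enzyme at 20 nM was preincubated 15 min with test compounds; peptide 500 nM and SAM 20 uM then reacted for 2 h.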
Starred values were filed as active, the others as inactive; u = inconclusive; x = no result given; [ ] = dose if it differs, or a comment. Calls follow the shape of the dose curve; as a rule, active = well fitted curve in the direction sought with a large enough effect; inconclusive = small, poorly fitted or top-dose-only effect, or another doubt; inactive = no such curve, though single readings can be large; an effect the other way counts as inactive or inconclusive. Potency is read from the fitted curve at half-maximal effect.

SMILES	HP1b chromo inh	JMJD2A Tudor	L3MBTL1 inh	Sfp inh	BAZ2B inh	G9a inh
Cn1c(C(=O)N2CCN(Cc3ccccc3)CC2)cc2c(=O)n(C)c3ccccc3c21	37.2%	u	x	8.8%	-3.3%	44.7µM*
CC1(C)Cc2ccccc2C(NNC(=O)c2ccccn2)=N1	26.5%	44.7µM*	x	9.1%	31.6µM*	12.2%[59 µM]
Cc1cc(N2CCCCC2)nc(N2CCCCC2)n1	21.5%	-9.0%	8.2%	-5.0%	-18.4%	-10.5%
COc1ccc(-n2cc(C(=O)NCc3ccc(Cl)cc3)c3ccccc3c2=O)cc1	51.8%	-33.2%	x	x	u	-45.0%[59 µM]
Cc1cccc(C)c1NC(=O)CSCc1cnn(-c2ccccc2)c1-n1cccc1	-13.5%	-33.1%	x	x	-32.2%	-39.8%[59 µM]
O=S(=O)(Nc1nccs1)c1ccc(F)cc1	35.5%	-12.3%	4.9%	-3.8%	-6.1%	x
COc1ccc(Cl)cc1N1C(=O)/C(=C\c2sccc2C)N=C1SCC(=O)NC1CC1	25.1%	-24.4%	x	6.1%	-32.9%	-39.8%[59 µM]
CCC(CO)N=CC1=C(O)CC(c2ccccc2)CC1=O (centres undefined)	9.7%	-5.4%	-7.2%	17.8%	-2.1%	-1.4%
O=C(CN1CCN(c2ccccc2O)CC1)Nc1cc([N+](=O)[O-])ccc1Cl	3.3%[57 µM]	-34.5%	-15.9%	0.9%	-35.1%	44.7µM*
Cc1ccc2nc(NCc3ccccc3)c(C=NCc3cccnc3)c(=O)n2c1	35.3%	-1.4%	x	-10.0%	-23.0%	11.6%
C#CCOCCOCCOCCNc1nc(N2CCN(C(=O)[C@H]([C@@H](C)O)n3cc(CCCCN)nn3)CC2)nc(N2CCN(C(=O)[C@H](CCCCN)n3cc(CCC(=O)O)nn3)CC2)n1	32.8%	-20.1%	2.2%	x	u	u
O=C(COC(=O)C1CC(=O)N(c2ccc3c(c2)OCCO3)C1)NC1CCCc2ccccc21 (centres undefined)	21.5%	-9.4%	-0.6%	17.5%	-31.8%	79.4µM*
CCOc1ccc(CC(=N)C2=C(O)CC(C)(C)CC2=O)cc1OCC	33.7%	9.4%	6.3%	4.0%	6.5%	12.6%[59 µM]
CCOC(=O)N1CCC(N2Cc3cccc(C(=O)Nc4ccc(N(CC)CC)cc4C)c3C2=O)CC1	u	25.1µM*	x	-3.2%	14.1µM*	10µM*
CCOc1ccc(C=NN2CCCCCC2)cc1OCC	u	39.8µM*	x	x	x	x
C1CN(CC23CC4CC(CC(C4)C2)C3)CCO1	31.0%	0.4%	9.2%	-5.4%	4.4%	7.94µM*
CCOc1cc(C(=S)N2CCC(O)CC2)ccc1OS(=O)(=O)c1ccc(Br)cc1	u	u	x	u	u	8.91µM*
CN1CCN(CCC(=O)Nc2ccc(C3CCCC3)cc2)CC1	36.5%	-10.3%	-3.4%	6.8%	u	31.6µM*
COc1ccc(C(=O)Nc2ccc3c(c2)n(C)c(=O)n3C)cc1OC	31.5%	-16.7%	x	13.5%	56.2µM*	-1.9%
O=S(=O)(NCCN1CCOCC1)c1cccs1	35.3%	-9.9%	16.8%	15.5%	-0.7%	39.8µM*
COc1ccccc1CN1CCCC(C(=O)N(C)Cc2ccccc2)C1 (centres undefined)	u	3.16µM*	-3.7%	u	-0.2%	u
CC(=O)Nc1cc2c(cc1Cl)-c1ccccc1C2O (centres undefined)	31.3%	-6.3%	x	x	x	x
CC(=O)OCON[N+]([O-])=NC(C)C	7.4%	u	x	-1.3%	x	x
Cc1ccc(NC(=O)CSCC#N)cc1	22.6%	4.6%	x	11.4%	4.3%	50.1µM*
COc1cc(/C=N/Nc2ccc(S(N)(=O)=O)cc2[N+](=O)[O-])cc(OC)c1O	30.4%	-18.7%	-22.8%	6.2%	u	x
O=C(CCC1N=C2c3ccccc3N=C(SCc3ccc(Cl)cc3)N2C1=O)NCCc1ccccc1 (centres undefined)	12.3%	-17.1%	x	x	-2.6%	-3.0%[59 µM]
COc1ccc(-n2c(N)c(C(=O)NCc3ccco3)c3nc4ccccc4nc32)cc1	20.1%	7.7%	14.7%	25.1µM*	-1.0%	1.4%[59 µM]
